High-throughput results deposited in PubChem BioAssay by several laboratories.
Shn3 3UTR inh: reduces Shn3 3'UTR luciferase signal in osteoblasts; Clone20 osteoblast Shn3 3'UTR firefly luciferase, 24 h; actives 0.52% (n = 360,000); inhibition, % at 12.5 µM;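 active means mean inhibition of at least 75% with every replicate also reaching 75%; inconclusive means mean inhibition at least 75% but some replicate below; inactive means mean inhibition below 75%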;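 further: 0% = median of neutral control wells and 100% = pilot-screen positive control compound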
PAX8 reporter: inhibitors of PAX8 transcriptional activity in RMG-I cells | RMG-I TPO-luciferase reporter, SteadyGlo, 24 h | inhibition, % at 12.6 µM | actives 1.2% (n = 360,000);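 active means mean replicate inhibition at least 60% with every replicate also reaching 60%; inconclusive means only one of the two criteria is met; inactive means mean below 60% and not all replicates reaching 60%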;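 further: luciferase light reporting Pax8 driven TPO promoter activity; plate controls were median of neutral control wells for no effect and mitoxantrone controls for full effect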
Mdm2-MdmX inh: inhibitors of human Mdm2/MdmX interaction | SaOS-2 split-luciferase Mdm2/MdmX complementation, luminescence | inhibition, % at 8 µM | actives 3% (n = 330,000);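 active means inhibition of at least 50% at 8 µM in the primary screen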
Target sequence (O15151 whole entry, looked up): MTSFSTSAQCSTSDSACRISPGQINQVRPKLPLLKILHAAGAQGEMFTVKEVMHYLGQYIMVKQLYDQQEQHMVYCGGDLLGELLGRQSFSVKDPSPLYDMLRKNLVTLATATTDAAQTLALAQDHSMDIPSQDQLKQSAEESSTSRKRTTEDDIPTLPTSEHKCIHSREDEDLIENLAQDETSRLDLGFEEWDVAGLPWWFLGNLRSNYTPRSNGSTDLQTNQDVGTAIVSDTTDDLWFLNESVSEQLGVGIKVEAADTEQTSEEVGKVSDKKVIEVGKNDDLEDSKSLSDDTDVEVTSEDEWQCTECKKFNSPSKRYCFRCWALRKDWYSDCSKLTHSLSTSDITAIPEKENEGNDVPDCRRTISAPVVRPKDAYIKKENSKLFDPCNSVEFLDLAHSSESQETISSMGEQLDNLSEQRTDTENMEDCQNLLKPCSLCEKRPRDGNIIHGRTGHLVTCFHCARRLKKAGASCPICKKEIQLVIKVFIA
Target sequence (Q00987 whole entry, looked up): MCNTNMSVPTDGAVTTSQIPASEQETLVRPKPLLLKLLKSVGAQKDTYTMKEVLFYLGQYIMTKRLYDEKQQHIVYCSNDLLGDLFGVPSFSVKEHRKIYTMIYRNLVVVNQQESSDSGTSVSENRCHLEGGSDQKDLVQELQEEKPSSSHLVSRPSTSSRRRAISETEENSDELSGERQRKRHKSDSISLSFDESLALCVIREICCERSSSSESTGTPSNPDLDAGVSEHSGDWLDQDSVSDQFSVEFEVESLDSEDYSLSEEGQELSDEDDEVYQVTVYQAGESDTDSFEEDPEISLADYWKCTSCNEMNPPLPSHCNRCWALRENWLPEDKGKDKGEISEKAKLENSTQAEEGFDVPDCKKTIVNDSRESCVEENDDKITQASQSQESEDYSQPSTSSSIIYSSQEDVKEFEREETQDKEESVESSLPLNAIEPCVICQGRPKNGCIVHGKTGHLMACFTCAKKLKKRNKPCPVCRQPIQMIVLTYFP
Beta apoptosis: blocks beta cell apoptosis | INS-1E cytokine-induced death, ATP luminescence, 48 h; percent of positive-control rescue, neutral wells zero | protection from apoptosis, % (test concentration not listed) | actives 0.8% (n = 300,000);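 active means Every replicate reaches about 75%, or at least half do and their mean reaches it too, limit read from the data; inconclusive means At least half of replicates reach the limit but their mean does not; inactive means Under half of replicates reach the limit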;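 further: 0% = cytokine-treated negative control wells and 100% = positive control rescue; higher means more ATP so stronger rescue from cytokine killing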
CSC inhib: blocks cancer stem cells; cancer stem cell-like cells viability, luminescence; inhibition, % at 7.5 µM; actives 1.1% (n = 300,000); in the data active means inhibition above about 75%; inconclusive means no clear call, values can overlap the other calls; tested in HMLE shEcad cells
Gli-Sufu block: antagonists of Gli-Sufu signaling. Sufu-KO-LIGHT fibroblasts, Gli luciferase reporter luminescence. inhibition, % at 5 µM. actives 0.74% (n = 340,000). AID 588413;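 active means inhibition above about 55%, limit read from the data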;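 further: 0% = DMSO-treated cells and 100% = wells with medium but no cells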
Mdm2-MdmX conf: confirmation of human Mdm2/MdmX interaction inhibitors; shares compounds with Mdm2-MdmX inh; Mdm2-MdmX binding, luminescent assay; inhibition, % at 8 µM; actives 55% (n = 10,000); AID 489028; in the data active means inhibition above about 40%
Full FLuc ctr: inhibits full-length luciferase, flagging false Mdm2/MdmX hits. inhibition, % at 8 µM. SaOS-2 full-length luciferase counterscreen, luminescence. shares compounds with Mdm2-MdmX inh. actives 77% (n = 6,200). AID 504607;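 active means mean inhibition at 8 µM reaching about 37%, which flags the compound as non-specific, limit read from the data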;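 further: p53-null SaOS-2 cells with luciferase driven by a doxycycline-inducible promoter; compound on cells about two nights before reading with doxycycline added after day one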
* hit, by the source's call; ? = inconclusive; / = not tested or not shown. In the library only some 4% were active in any assay of this set; here they are far more common.

SMILES	Shn3 3UTR inh	PAX8 reporter	Mdm2-MdmX inh	Beta apoptosis	CSC inhib	Gli-Sufu block	Mdm2-MdmX conf	Full FLuc ctr
COc1cc(C(=O)Nc2ccc3c(c2)CCN3C(C)=O)cc(OC)c1OC	16	6	59*	11	61	/	59*	62*
O=C(CN1C(=O)S/C(=C\c2cccc(Cl)c2)C1=O)NC1C=CS(=O)(=O)C1 (stereo not given)	2	10	57*	-16	2	14	33	/
COc1ccccc1/C=N/N1C(=O)C(CC(=O)Nc2ccc([N+](=O)[O-])cc2OC)SC1=Nc1cccc(C)c1C (stereo not given)	/	35	65*	3	55	/	47*	78*
Cc1nonc1NC(=O)CSc1nc(C23CC4CC(CC(C4)C2)C3)nc2ccccc12	-11	-8	52*	10	29	1	23	/
Cc1nc([N+](=O)[O-])c(Br)n1CC(=O)c1ccc(Br)cc1	36	40	63*	-10	34	5	10	/
CC(C)(C)c1ccc(C(=O)NC(=S)Nc2nc3c(s2)CCCC3)cc1	29	-83	61*	13	80*	30	51*	102*
Cc1ccc(/C=c2\sc3n(c2=O)CN(c2ccc(Br)cc2)CN=3)o1	9	-4	23	-1	43	-7	/	/
COc1ccccc1C(=O)NCCC(=O)Nc1nc2ccccc2[nH]1	-39	13	42	-10	5	-7	/	/
N/C(=N\OC(=O)c1cccc2ccccc12)c1ccncc1	-46	-35	51*	-4	-13	-11	-5	/
CCOC(=O)c1[nH]c2ccc(OC)cc2c1NC(=S)N1CCN(c2cccc(Cl)c2)CC1	0	-7	50*	/	/	17	21	/
COc1ccc(NC(=O)COc2cc(C)cc(C)c2)cc1S(=O)(=O)N1CCCCC1	23	53	62*	-4	3	-4	75*	51*
CNC[C@H]1Oc2ccc(NC(=O)Nc3c(C)noc3C)cc2C(=O)N([C@@H](C)CO)C[C@@H]1C	/	-6	/	/	/	/	/	/
COc1ccc(-c2[nH]n(-c3ccc([N+](=O)[O-])cc3)c(=O)c2C=NCc2ccc(F)cc2)cc1	23	-11	80*	1	-2	12	-19	/
CCCCCc1cc(=O)oc2c(C(CCN3CCCCC3)c3ccc(OC)cc3)c(OC)cc(OC)c12 (stereo not given)	31	66*	96*	47	97*	24	31	44*
CN(C)CC(=O)N[C@H]1CC[C@@H](CC(=O)NCc2ccc(Cl)cc2)O[C@@H]1CO	/	-16	/	/	/	/	/	/
CCCCn1c(CCC)nc([N+](=O)[O-])c1Sc1ccc(Cl)cn1	14	/	63*	2	-3	1	18	/
Cn1cc(/C=C/C(=O)c2ccccc2)c2ccccc21	-103	-57	-77	/	17	-76	/	/
C[C@@H]1CN([C@@H](C)CO)C(=O)Cc2cc(NS(C)(=O)=O)ccc2O[C@H]1CN(C)C(=O)Nc1ccc(C(F)(F)F)cc1	/	-8	/	/	/	/	/	/
CC(=O)c1ccc(OCCCC(=O)NNC(=O)c2ccccn2)cc1	83	12	63*	-1	/	-2	6	/
O=C(CN1C(=O)/C(=C/c2c(F)cccc2Cl)Oc2ccccc21)NCc1ccco1	/	/	64*	10	43	/	49*	102*
C[C@@H]1CN([C@H](C)CO)C(=O)c2cccc(NC(=O)C3CCCCC3)c2O[C@H]1CN(C)C(=O)Nc1ccccc1	/	-3	/	/	/	/	/	/
CC(=O)c1c(C)[nH]c(C(=O)OCc2ccccc2)c1C	-15	-131	6	-13	3	-52	/	/
Cc1nc(NC(=O)CSc2nc3cccnc3n2Cc2ccccc2)sc1C	21	20	78*	48	/	7	20	/
O=C(N/N=C/c1ccc([N+](=O)[O-])o1)c1cc2c(ccc3ccccc32)o1	14	-8	/	/	/	10	/	/
N/C(=N\OC(=O)c1ccc2ccccc2c1)c1ccc(Br)cc1	-5	-26	62*	1	2	-9	47*	96*
SMILES	Shn3 3UTR inh	PAX8 reporter	Mdm2-MdmX inh	Beta apoptosis	CSC inhib	Gli-Sufu block	Mdm2-MdmX conf	Full FLuc ctr
Cc1ccc(NC(=S)N/N=C2\CC(C)(C)Oc3ccc(O)cc32)cc1	30	18	28	2	46	13	/	/
Cn1c(CCN2CCCC2)nc2cc(NS(=O)(=O)c3ccc(Cl)cc3)ccc21	-3	101*	69*	32	37	16	32	/
COc1cc([N+](=O)[O-])cc(/C=N/NC(=O)Cn2nc(C)cc2C)c1O	6	14	57*	-4	11	1	65*	50*
Cc1ccc(N(CCC#N)C(=O)CCl)cc1C	-8	?	100*	-16	0	6	100*	57*
CC1c2cc3c(cc2CCN1C(=O)c1cccc(Cl)c1)OCCCO3 (stereo not given)	2	23	57*	6	36	13	44*	62*
CC12CC(c3ccccc3O1)N(C(=O)c1ccco1)C(=S)N2c1ccc(F)cc1 (stereo not given)	-12	56	51*	-1	14	5	30	/
O=C(NCc1ccccn1)[C@@H]1[C@@H](CO)[C@@H]2Cn3c(cccc3=O)[C@H]1N2CC1CCCCC1	/	-6	/	/	/	/	/	/
CC(C)C1Cc2c(sc3[nH]c(=S)n(Cc4ccccc4)c(=O)c23)CO1 (stereo not given)	-11	/	53*	16	139*	8	-5	/
COc1cc(-c2noc(C)c2C#CCO)cc(OC)c1OC	-7	-23	28	-6	2	2	/	/
COc1ccc(OC)c(-c2nnc3n2N=C(c2ccc(OC)c(OCC4CC4)c2)CS3)c1	6	/	80*	35	/	55	68*	68*
C[C@H](NC(=O)C[C@@H]1CC[C@H](NC(=O)C2CCOCC2)[C@@H](CO)O1)c1ccccc1	/	-3	/	/	/	/	/	/
C[C@H]1CN([C@@H](C)CO)C(=O)c2cc(NC(=O)CCCN(C)C)ccc2O[C@@H]1CN(C)Cc1ccc(Oc2ccccc2)cc1	/	-4	/	/	/	/	/	/
O=C(C1CCCC1)N1CCCCN2[C@@H](CO)[C@H](c3ccc(C#CC4CC4)cc3)[C@@H]2C1	/	-6	/	/	/	/	/	/
CCn1c(SCC(=O)NCCc2ccccc2)nc2c([nH]c3ccccc32)c1=O	1	23	59*	14	19	12	32	/
COc1ccc2ccccc2c1/C=N/NC(=S)Nc1cc(S(=O)(=O)N2CCOCC2)ccc1N1CCOCC1	15	15	24	-4	/	7	/	/
COc1cc(OC)cc(-c2nnc(Nc3nc4c(F)cccc4s3)o2)c1	18	/	41	18	-4	0	/	/
CCOC(=O)C(Cc1ccc(NC(=O)/C(=C/c2ccc(OC(C)=O)cc2)NC(C)=O)cc1)N1C(=O)c2ccccc2C1=O (stereo not given)	-1	6	18	-2	-6	-3	/	/
